In the library only some 2% were active in any assay of this set; here they are far more common.
M1 ag parental: counter-screen for M1 agonists: effect in parental CHO-K1 cells; Fluo-8 calcium fluorescence; scaled to maximal ATP response, vehicle zero; activation, % at 3 µM; 360,000 tested, 0.48% active; in the data active = activation above about 15%;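 also: untransfected CHO-K1 host cells lacking M1 receptor as counterscreen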
CHRM4 agonist: CHRM4 agonism in calcium assay | activation, % at 3 µM | 360,000 tested, 0.14% active | CHO-K1 hM4/Gqi5, Fluo-8 calcium fluorescence; vehicle 0%, full acetylcholine response 100% | AID 624127;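 active = activation above the run mean over all test wells plus 3 SD, cut at about 32% in these data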;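 also: peak over basal fluorescence ratio per well then scaled between controls; 0% = DMSO wells and 100% = acetylcholine at EC100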
Target sequence (P08173 whole entry, looked up): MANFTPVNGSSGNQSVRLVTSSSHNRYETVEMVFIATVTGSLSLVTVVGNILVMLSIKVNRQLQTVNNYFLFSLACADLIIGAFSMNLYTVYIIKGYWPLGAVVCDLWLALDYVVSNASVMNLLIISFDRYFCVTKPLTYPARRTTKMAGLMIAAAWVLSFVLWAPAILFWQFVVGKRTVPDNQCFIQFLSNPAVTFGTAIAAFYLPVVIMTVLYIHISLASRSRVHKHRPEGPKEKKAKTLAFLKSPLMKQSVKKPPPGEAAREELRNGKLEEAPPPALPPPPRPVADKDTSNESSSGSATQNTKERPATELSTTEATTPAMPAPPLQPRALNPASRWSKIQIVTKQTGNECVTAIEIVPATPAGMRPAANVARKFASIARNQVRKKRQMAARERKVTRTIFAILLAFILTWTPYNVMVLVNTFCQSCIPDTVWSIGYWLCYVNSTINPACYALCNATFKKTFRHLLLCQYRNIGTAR
CHRM4 antagonist: CHRM4 antagonism in calcium assay; P08173; CHO-hM4 cells, ACh EC80, Fluo-8 calcium fluorescence; inhibition, % at 3 µM; 360,000 tested, 0.73% active;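 active = inhibition above its plate's cutoff, the mean inhibition of sample wells plus 3 SD, cut at about 27% in these data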;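 also: 0% = acetylcholine EC80 with DMSO and 100% = DMSO without agonist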
CHO-K1 Ca antag: counter-screen for M1 antagonists: effect in parental CHO-K1 cells | inhibition, % at 3 µM | AID 602250 | 360,000 tested, 0.6% active | ATP-induced calcium, Fluo-8 fluorescence;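 active = inhibition above a per-plate cutoff, the plate's mean sample inhibition plus 3 SD, cut at about 24% in these data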;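 also: 0% = DMSO plus EC80 ATP and 100% = DMSO alone without ATP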
M4 PAM: positive allosteric modulators of human muscarinic M4 receptor; P08173; CHO-K1 hM4/Gqi5, Fluo-8 calcium fluorescence, ACh EC20; 0% = ACh EC20, 100% = maximal ACh; activation, % at 3 µM; 360,000 tested, 0.4% active;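 active = activation above its plate's cutoff, the mean activation of sample wells plus 3 SD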
M1 PAM parental: nonselective activator or artifact in parental CHO-K1 calcium assay. 360,000 tested, 0.02% active. activation, % at 3 µM. AID 602247. ATP EC20, Fluo-8 calcium fluorescence; 0% at ATP EC20, 100% at ATP max;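 active = activation above the run cutoff, the mean activation of all test compounds plus 3 SD, cut at about 40% in these data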;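 also: peak over basal fluorescence ratio in a 140 s read after ATP addition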
* marks the source's active call; other numbers are inactive results; . = no result shown; ! = not confirmed by another sample.

SMILES	M1 ag parental	CHRM4 agonist	CHRM4 antagonist	CHO-K1 Ca antag	M4 PAM	M1 PAM parental
COc1ccc(CN2CCOCC2)cc1	0	0	8	-4	4	25
N#Cc1ccccc1OCCCN1CCC(C(O)(c2ccccc2)c2ccccc2)CC1	3	14	27*	-5	-13	7
Cc1c(C(=O)O)sc2nc3n(c(=O)c12)CCCCC3	0	0	1	-1	-1	3
COc1ccc(CNC(=O)C[C@@H]2CC[C@@H](NS(=O)(=O)c3cccc(OC)c3)[C@@H](CO)O2)cc1	.	2	-5	.	0	.
CCCc1cc(Nc2ccccc2OCC)n2ncnc2n1	0	0	4	28*	-2	-7
CCOC(=O)c1ccc(NC(=O)c2ncn3c2C(=O)NC[C@H]3C)cc1	2	1	-17	-16	11	24
COc1ccc(-c2cnc(N)n2CC2CCCO2)cc1 (stereo not drawn)	0	0	-4	8	-1	-2
O=C(CN1CCOCC1)N1c2ccccc2Sc2ccccc21	3	1	5	-9	-5	21
CC(=O)c1cccc(NC(=O)COc2ccccc2)c1	0	1	7	32*	-4	-8
COCCNC(=O)CCc1nnc(C2(c3ccc(Cl)cc3)CCC2)o1	16*	1	7	11	-3	4
CCCCN1C[C@H](c2ccccc2)[C@@H](CC(=O)NC)C1=O	0	0	-5	34*	2	-9
CN(C)CC/C=C1\c2ccccc2Sc2ccc(Cl)cc21	1	9	98*	11	-20	-5
Cn1c(N)c(C#N)c(C#N)c1-c1ccccc1	1	1	-3	-4	2	13
CN(Cc1ccccc1)C1=CC(=[N+]2CCCCC2)CC(C)(C)C1	3	4	54*	9	-39	6
Cc1cccc(NC(=O)c2cc3c(n(-c4ccccc4)c2=O)CCCC3=O)n1	0	0	-2	-8	1	21
COc1ccc(S(=O)(=O)N(CC(=O)O)c2ccccc2)cc1	1	2	-12	-15	22*	9
CCN(c1ccc(C)cc1)S(=O)(=O)c1nnc(NC(=O)c2ccco2)s1	2	3	-44	-18	20*	10
CCc1ccc(Nc2n[n+](-c3ccccc3)c(-c3ccc(N(CC)CC)cc3)s2)cc1	14	42*	30*	18	-9	6
CCCOc1nnnn1-c1ccccc1	1	0	-4	-20	19*	21
C=C(C)COc1ccc(-c2n[nH]c(C)c2-c2ccc(OC)c(OC)c2)c(O)c1	-1	-2	-4	55*	-6	-12
C[C@@H]1CN([C@H](C)CO)C(=O)CCCn2cc(nn2)CO[C@H]1CN(C)S(=O)(=O)c1cccs1	0	-1	4	32*	-10	-9
Cc1ccc2nc(SCc3nc4c(cnn4-c4ccccc4)c(=O)[nH]3)[nH]c2c1	11	6	0	27*	-1	0
O=C(c1ccc(Cl)cc1)C1CCCN(Cc2ccc(Oc3ncccn3)cc2)C1 (stereo not drawn)	1	7	44*	-1	-45	-7
Nc1ccc(-c2nc3ccc(N)cc3[nH]2)cc1	4	10	7	-7	-8	13
NC(=O)c1ccc(N2CCN(S(=O)(=O)c3cccs3)CC2)c([N+](=O)[O-])c1	17*	21	0	23	-3	-8
O=C(NC(Cc1ccccc1)C(=O)O)/C(=C\c1ccc(Br)cc1)NC(=O)c1ccc(Br)o1 (stereo not drawn)	0	0	15	-17	-4	-2
O=C(O)CN(c1ccccc1F)S(=O)(=O)c1ccccc1	-1	0	-3	5	4	-3
O=C(O)c1cccc(NC(=S)NC(NC(=O)c2cccc([N+](=O)[O-])c2)C(Cl)(Cl)Cl)c1 (stereo not drawn)	1	0	-7	-6	7	19
COc1ccccc1C(CNC(=O)c1cccc(S(=O)(=O)Nc2ccc(F)cc2)c1)N1CCCC1 (stereo not drawn)	0	3	36*	-1	-16	-6
COc1ccc(C(CCN2CCCCC2)c2c(OC)cc(OC)c3c(-c4ccccc4)cc(=O)oc23)cc1 (stereo not drawn)	6	31	34*	1	10	5
